Bioassay records (PubChem)
Only a selection was taken, and hits are over-represented in it overall.
LmPK inh – LmPK (Leishmania mexicana) enzyme inhibition | Potency, µM (highest dose often 57.5 µM), hits mostly inhibitors | purified LmPK, Kinase-Glo ATP luminescence, 1 h | AID 1721 | hit rate 0.37% among 290,000
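Pyruvate kinase activity monitored as ATP production (luciferase luminescence). Conditions: 0.1 nM enzyme, 0.5 mM PEP, 0.1 mM ADP, 1 h, RT; normalized against uninhibited and no-enzyme wells.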
Giardia FBPA inh – blocks Giardia fructose-bisphosphate aldolase activity. A8B2U2. purified Giardia FBPA. Potency, µM (series often up to 59.6 µM), hits mostly inhibitors. hit rate 0.71% among 290,000. AID 2451; further: nearly all actives have a fitted effect of over 55% in size
Target sequence (A8B2U2 whole entry, looked up): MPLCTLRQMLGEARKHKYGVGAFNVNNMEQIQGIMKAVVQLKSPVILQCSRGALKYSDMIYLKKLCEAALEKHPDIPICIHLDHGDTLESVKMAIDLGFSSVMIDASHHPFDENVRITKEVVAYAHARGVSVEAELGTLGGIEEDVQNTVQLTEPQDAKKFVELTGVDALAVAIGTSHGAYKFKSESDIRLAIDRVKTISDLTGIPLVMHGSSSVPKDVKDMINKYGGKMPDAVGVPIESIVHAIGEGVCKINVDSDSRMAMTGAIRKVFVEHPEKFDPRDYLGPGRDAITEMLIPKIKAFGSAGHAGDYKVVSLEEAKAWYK
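Giardia FBPA (40 nM reagent) was preincubated 10 min at RT with compound (up to 57.5 uM final), then substrate plus GAPDH/TPI/NAD/arsenate coupling system with diaphorase/resazurin was added; resorufin fluorescence (525/598 nm) was read after 20 min.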
RE007 growth inh – less growth of the S. pombe RE007 Vpr strain. S. pombe RE007 Vpr strain, BacTiter-Glo ATP luminescence, 24 h. Potency, µM (titrated, usually from 92.2 µM), hits mostly inhibitors. hit rate 0.21% among 360,000. AID 651644; active means well fitted falling curve with a large enough effect; inconclusive means small, poorly fitted or top-dose-only effect; inactive means no such curve, though single readings can be large or run the other way; further: nearly all actives have a fitted effect of over 50% in size
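Fission yeast strain RE007, carrying one chromosomally integrated HIV-1 vpr copy, was seeded at OD 0.01 in PMG+AL medium with 23 nL pinned compound. After 24 h at 30 °C and 99% humidity, viability was read by BacTiter-Glo luminescence.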
Tb PYK inh – inhibitors of Trypanosoma brucei pyruvate kinase; Q57TT1; TbPYK enzyme, Kinase-Glo Plus ATP luminescence, 45 min; Potency, µM (titrated, usually from 76.8 µM), most hits filed as inhibitors; hit rate 0.12% among 410,000; AID 624173; further: nearly all actives have a fitted effect of over 50% in size
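TbPYK + substrate in 50 mM TEA pH 7.2, 100 mM KCl, 10 mM MgCl2, 0.05% BSA, 0.01% Tween-20; cpd pinned; ADP 130 uM final; 45 min RT; Kinase-Glo Plus 10 min; luminescence endpoint.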
CHX counter – counter-screen hit for Shiga toxin inhibitors, cycloheximide | max response, % | AID 2314 | hit rate 12% among 300,000 | cell reporter, cycloheximide protein synthesis inhibition counterscreen; in the data active means max response mostly above about 13%, no sharp cut-off; inactive means mostly below about 14%; further: read at 38.3 µM for the half of the compounds with a filed dose
Shiga toxin inh – Shiga toxin inhibition. Vero cells, Shiga toxin protein synthesis inhibition reporter. hit rate 9.2% among 290,000. AID 2315. inhibition, % at 38.7 µM; in the data active means inhibition mostly above about 28%, no sharp cut-off; inactive means mostly below about 43%
Numbers stand for hits; [ ] = dose if it differs, or a comment. Unless noted, the call rests on the fitted dose curve; in most records, active means well fitted curve in the direction sought with a large enough effect; inconclusive means small, poorly fitted or top-dose-only effect, or another doubt; inactive means no such curve, though single readings can be large; an effect the other way counts as inactive or inconclusive.

`CNC(C)C#Cc1ccc2c(=O)c3cc(C)c(C)cc3oc2c1` (centres undefined) gave RE007 growth inh inactive and Tb PYK inh inactive.
Cc1nc(NC(=O)COC(=O)CCc2nc3ccccc3s2)c(Cl)cc1Cl was read as LmPK inh inactive, Giardia FBPA inh inactive, RE007 growth inh inactive, Tb PYK inh inactive, CHX counter inactive and Shiga toxin inh inactive.
Screening Cc1ccc(NC(=O)[C@H](Cc2ccccc2)N2Cc3ccccc3C2=O)cc1 returned Tb PYK inh inactive.
Screening O=C(Nc1ccc(N2C(=O)C3C4C=CC(C4)C3C2=O)cc1Cl)c1cccs1 (centres undefined) returned LmPK inh inactive, Giardia FBPA inh inactive, RE007 growth inh inactive, Tb PYK inh inactive, CHX counter inactive and Shiga toxin inh inactive.
For CC(C)C(NC(=O)C(NC(=O)C1OC2OC(C)(C)OC2C2OC(C)(C)OC12)C(C)C)C(=O)O (centres undefined) the results were LmPK inh inactive, Giardia FBPA inh inactive, RE007 growth inh inactive, Tb PYK inh inactive, CHX counter 15 and Shiga toxin inh 31.
For O=C(C(=O)N1CCCc2ccccc21)N1CCCc2ccccc21 the results were LmPK inh inactive, Giardia FBPA inh inactive, RE007 growth inh inactive, Tb PYK inh inactive, CHX counter inactive and Shiga toxin inh inactive.
Screening CCc1ccn2cc(-c3cc(-c4ccccc4)no3)nc2c1 returned LmPK inh 16µM, Giardia FBPA inh inactive, RE007 growth inh inactive, Tb PYK inh inactive, CHX counter 37 and Shiga toxin inh inactive.
O=C(O)c1cccc(Nc2ncnc3ccc(Br)cc23)c1 was read as LmPK inh inactive, Giardia FBPA inh inactive, RE007 growth inh inactive, Tb PYK inh inactive, CHX counter 25 and Shiga toxin inh 43.
Cc1ccc(C2=C/C(=C/c3cccnc3)C(=O)O2)c(C)c1 was read as LmPK inh inactive, Giardia FBPA inh inconclusive, RE007 growth inh inactive, Tb PYK inh inactive, CHX counter 11 and Shiga toxin inh inactive.
For CSc1nsc(/C=C/Nc2ccc(C)c(C)c2)c1C#N the results were LmPK inh inactive, Giardia FBPA inh inconclusive, RE007 growth inh inactive, Tb PYK inh inactive, CHX counter inactive and Shiga toxin inh 45.1.
For COC(=O)c1c(NC(=O)Cc2coc3cc(C)ccc23)sc2c1CCCC2 the results were Tb PYK inh inactive.
`Nn1c(SCC(=O)Nc2ccc3c(c2)OCCO3)nnc1-c1ccncc1` gave LmPK inh inactive, Giardia FBPA inh inactive, RE007 growth inh inactive, Tb PYK inh inactive, CHX counter inactive and Shiga toxin inh inactive.
`Nc1[nH]n(-c2ccccc2)c(=O)c1N=Nc1ccc2c(c1)OCCO2` gave LmPK inh inactive, Giardia FBPA inh inactive, RE007 growth inh inactive, Tb PYK inh inactive, CHX counter 33.4 and Shiga toxin inh 59.1.
Screening Clc1ccc(C2=NN=C3COc4ccccc4N3C2)cc1 returned LmPK inh inactive, Giardia FBPA inh inactive, RE007 growth inh inactive, Tb PYK inh inactive, CHX counter inactive and Shiga toxin inh inactive.
For CCC(=NCc1ccccc1)c1c(C(F)(F)F)[nH]n(-c2nc3ccccc3s2)c1=O the results were LmPK inh inactive, Giardia FBPA inh inactive, RE007 growth inh inactive[3.69 µM], CHX counter 21 and Shiga toxin inh inactive.
Screening O=C(Nc1ccc(C(=O)Oc2ccccc2)c(O)c1)c1ccco1 returned LmPK inh inactive, Giardia FBPA inh inactive, RE007 growth inh inactive, Tb PYK inh inconclusive, CHX counter 55 and Shiga toxin inh 131.
CCc1ccc(NC(=O)c2cnn3ccccc23)cc1 was read as LmPK inh inactive, Giardia FBPA inh inactive, RE007 growth inh inactive, Tb PYK inh inactive, CHX counter 43 and Shiga toxin inh inactive.
`CC(C)(O)C(=O)N/N=C\c1ccc(OC/C=C/c2ccccc2)cc1` gave LmPK inh inactive, Giardia FBPA inh inactive, RE007 growth inh inactive, Tb PYK inh inactive, CHX counter 32 and Shiga toxin inh inactive.
`CCOC(=O)C(C)Sc1nnc2ccc3ccccc3n12` (centres undefined) gave Tb PYK inh inactive.
`COc1ccc(CNC(=O)c2oc3c(c2C)-c2nn(Cc4ccc(Cl)cc4)cc2CC3)cc1` gave Tb PYK inh inactive.
For CCOC(=O)[C@H](CCc1ccccc1)N[C@@H](C)C(=O)N(CC(=O)O)C1Cc2ccccc2C1 the results were Tb PYK inh inactive.
`CN(C(=O)c1ccc(Br)o1)C1CCS(=O)(=O)C1` (centres undefined) gave LmPK inh inactive, Giardia FBPA inh inactive, RE007 growth inh inactive, Tb PYK inh inactive, CHX counter inactive and Shiga toxin inh inactive.
Screening Cc1ccc2nc(/C(C#N)=C/c3ccc(O)c(O)c3)[nH]c2c1 returned LmPK inh inactive, Giardia FBPA inh inconclusive, RE007 growth inh inactive, Tb PYK inh inactive, CHX counter 59.7 and Shiga toxin inh 91.8.
Screening CCOc1ccc(CNC(=O)Cn2cc3c(n2)-c2c(oc(C(=O)N4CCOCC4)c2C)CC3)cc1 returned Tb PYK inh inactive.
`CC(C)(C)C(=O)Cn1ncc(N2CCOCC2)c(Cl)c1=O` gave LmPK inh inactive, Giardia FBPA inh inactive, Tb PYK inh inactive, CHX counter 17 and Shiga toxin inh 32.
`c1ccc(OCCn2c(-c3ccco3)nc3ccccc32)cc1` gave LmPK inh inactive, Giardia FBPA inh inactive, RE007 growth inh inactive, Tb PYK inh inconclusive, CHX counter 20 and Shiga toxin inh 70.
`C/C1=C2/[N-]C(C(CC(N)=O)[C@@]2(C)CCC(=O)NCC(C)OP(=O)([O-])O[C@H]2[C@@H](O)[C@@H](n3cnc4cc(C)c(C)cc43)O[C@@H]2CO)[C@]2(C)N=C(/C(C)=C3N=C(/C=C4N=C1C(CCC(N)=O)C\4(C)C)[C@@H](CCC(N)=O)[C@]\3(C)CC(N)=O)[C@@H](CCC(N)=O)[C@]2(C)CC(N)=O.CC(=O)O.[Co]` (some centres undefined) gave Tb PYK inh inactive.
Screening COc1ccccc1CNC(=O)c1ccc2nc(CCc3ccccc3)oc2c1 returned Tb PYK inh inactive.
`O=C(OCN1C(=O)c2ccccc2C1=O)C1CCCCC1` gave LmPK inh inactive, Giardia FBPA inh inactive, RE007 growth inh inactive, Tb PYK inh inactive, CHX counter inactive and Shiga toxin inh inactive.
`COC(=O)c1sccc1N/N=C/c1ccc(OC)c(OC)c1OC` gave LmPK inh inactive, Giardia FBPA inh inactive, RE007 growth inh inactive, Tb PYK inh inactive, CHX counter 47 and Shiga toxin inh 39.
For O=C(CSc1nc2ccccc2[nH]1)Nc1ccc2[nH]c(=O)[nH]c2c1 the results were RE007 growth inh inactive and Tb PYK inh inactive.
Screening O=C(Nc1nc2ccccc2n1CCOc1ccc(Cl)cc1)c1ccco1 returned LmPK inh inactive, Giardia FBPA inh inactive, RE007 growth inh inactive, Tb PYK inh inactive, CHX counter 20 and Shiga toxin inh inactive.
O=[N+]([O-])c1cc(/C=N/N2CCCCC2)ccc1Cl was read as LmPK inh inactive, Giardia FBPA inh inactive, RE007 growth inh inactive, Tb PYK inh inactive, CHX counter 18 and Shiga toxin inh 72.
